PubChem BioAssay AID1508600 (Functional Genomics Laboratory (NCATS/FGL), 2020)
Screen size: about 53,000 sequences; about 3,700 (7%) were called active.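 Rule for the calls: active = gene knockdowns whose robust z-score for IL-1 alpha signal is at least 2 or at most -2, so actives lie on both sides; inactive = the rest.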 Shown is part of a subset that was picked to be rich in actives.

test: Components of the Cytosolic LPS Sensing Pathway: Gene Identification via Genome-wide siRNA Screen; settings: RAW264.7 macrophages, IL-1a HTRF, actives lie on both sides, screened at 100 nM (by protocol), cells primed 5 h with Pam3CSK4 first;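 note: robust z of the log signal after scaling to non-targeting control siRNA wells of the plate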
Outline: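 Cells (RAW264.7, 1×10^4 per well) were transfected with siRNA at 100 nM and cultured 48h at 37 degrees C. Pam3CSK4 was added for 5 hours; LipidA transfection followed for 24 hour. IL-1a was then measured by HTRF.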

Sequence | z-score
GGAGCUGAAGCAAAGACAGTT against Svbp | -0.599 (inactive)
GGUCCCUUGAUGUCGAUUATT against Stt3b | -1.15 (inactive)
GGAAACAACCAUCGAGGUUTT against Cyp4x1 | -0.31 (inactive)
GGAGGUUUUACUCAAACAUTT against Sec14l2 | 1.35 (inactive)
CCAGAUAAGCCUCAUCAAUTT against Scn5a | -0.163 (inactive)
GCGGAUUUACACCUUAUCUTT against Bpi | -1.15 (inactive)
CGAAUUCAAAAAGCUAGAGTT against Gsto1 | 0.0531 (inactive)
GCUAUGUGUACAGCUGCUGTT against Vmn1r62 | 0.21 (inactive)
GGGAAUUUUGGAAGAGUCUTT against F630003A18Rik | -3.23 (active)
GCUAAACACGCUGAAUAUUTT against Phf10 | 0.107 (inactive)
GGUGGAGGAACGAAAGUUUTT against Ribc1 | 0.625 (inactive)
GGUUUCCUGAAGUUUUCAATT against Gnaz | 3.08 (active)
GGAUAACAGAUGGUUAAUATT against Pramel48 | 0.202 (inactive)
CCUGUGUGUGAAUCUCGUUTT against C1qb | 1.11 (inactive)
GGAGGCCAUCACACUUAGATT against 4933421I07Rik | -2.27 (active)
GGUUGUUCACUAGGUCACUTT against Creg2 | 0.591 (inactive)
CCUUGGACUGAUAUUAGCUTT against Dtx3 | 0.0235 (inactive)
CCUCGUCGAGUGGAAAAUUTT against Pxylp1 | -0.574 (inactive)
GGAUGAGGAGAUAAAGUCUTT against Misp | -0.981 (inactive)
GGAACAUGUCUCCUGAUCUTT against Add3 | -1.07 (inactive)
GGCUUUCUUUUUGAAAGAATT against Arhgap10 | 0.78 (inactive)
GGUCAGACAGCAAUUCACATT against Gpr146 | -2.7 (active)

Sequence | z-score
GGCAAUGACCUUGUAAAGATT against Tomm34 | -1.56 (inactive)
GCUAGAGUACAGCAAGCUGTT against Aifm3 | 1.21 (inactive)
CGGCCUUCAUCUGCCUUUUTT against Olfr1222 | 0.475 (inactive)
GGAAAUUCGUGCAUGAAGATT against Sgsm2 | -1.31 (inactive)
GGCAUGUCUUAAUUUCAUUTT against Shisa2 | 0.333 (inactive)
CCAAACUUACAAAUAUGCGTT against Sgpp1 | 1.35 (inactive)
CGGCACUGACUUAUUGUUCTT against Olfr574 | 0.886 (inactive)
GGUCUACGUUAUUAUUACCTT against Etv2 | -0.537 (inactive)
GGAACAAAGAAGUCAAAGATT against Olfr16 | -0.765 (inactive)
CGACCCUACAGAGGACAUUTT against Pik3r6 | 0.135 (inactive)
GGUAUACAGGAUGUUAAGGTT against Pdlim4 | 0.889 (inactive)
GGGCUCUUUAGUACUAGAATT against Spn | -0.612 (inactive)
GCUCCUAGGAACUUGGUUATT against Pacsin2 | 0.687 (inactive)
GGUCCGAAAGGCAGCUAUATT against Fcer1g | -2.17 (active)
GGGUGUGAAGUCAUGGUAUTT against Trmt9b | 0.503 (inactive)
GGAGAAGUUCCCUAACAUGTT against Ppan | -1 (inactive)
CGGAAGCCUCCACAAAUAATT against Apba1 | 0.0959 (inactive)
GGAAGGUGCUAAAAAUAUATT against Pdhx | 0.23 (inactive)
GGAACAAAUGUUCGAAAUGTT against Eif4a2 | -0.0347 (inactive)
GCGAAUUCGUGAGAAGAGCTT against Ripk4 | -0.884 (inactive)
GCUCUGGUUGCCAGUUAUGTT against Ddx49 | 0.903 (inactive)
GGCCAUCUUGAAUUUUUUATT against 2410002F23Rik | 0.0652 (inactive)

Sequence | z-score
GCCUUCUUAAGCUCUGAGCTT against Dhrs13 | -2.97 (active)
GCUAUGAAGCAAUUGUGGATT against Fasn | -0.527 (inactive)
GGAAGACUGGUACACAUAATT against Tmem43 | -2.32 (active)
GCAAAGGAUCGCUUGAAAATT against Mrpl40 | -1.15 (inactive)
GGUAGAAACAAAGAAAUAGTT against 9130023H24Rik | -0.183 (inactive)
GGUGACUUCGGAGAAAAGGTT against Sncaip | 0.257 (inactive)
GGAGUUUGAACAAGAAAUATT against Prss12 | 1.11 (inactive)
GGUACUCACAUCUCCAAAGTT against Zfp948 | -0.881 (inactive)
GGAGAAAAGGAAGUUGAGGTT against Bnip3l | -1.76 (inactive)
GCUAGACCAGAAGAAAGUATT against Gid8 | -1.65 (inactive)
GCAAUGAACUAUGAAGGCATT against Npm1 | -0.32 (inactive)
GCUAGUUUAAGAGACUUUGTT against Nfatc2ip | 0.234 (inactive)
GGACAGCGACAAGAUUCCGTT against Sox4 | -0.714 (inactive)
GUAUCAUGACAGCUGUUUUTT against Olfr519 | -0.254 (inactive)
GGCUUGAACACAAGAAAGCTT against Golim4 | -0.778 (inactive)
GGUUGGUAGACUGUGCUUGTT against Hgsnat | -2.56 (active)
GCUGGUUUUGAACUGUACATT against Flt4 | 0.155 (inactive)
GGUGCUGUUUAAAACACAGTT against Aurka | 1.25 (inactive)
CGGUUUAACAGCAAGGGUATT against Sec61a1 | -2.75 (active)
GGCUUCUAUUGCCAUAAUGTT against Olfr380 | 0.568 (inactive)
GGACCACUACAUCAUAUACTT against Lcn4 | -1.17 (inactive)
CCAAAGGUUACCAGGAAGCTT against Pcsk4 | 0.124 (inactive)

Sequence | z-score
GGAGCUUCUCAUGACCUUUTT against Mettl21e | 0.307 (inactive)
GGUUCUAGAUGCUAAUAAGTT against Ciao3 | -0.381 (inactive)
GGACUGGUCAGAGAUGGAUTT against Pced1a | 5.33 (active)
GGAACUCACACAGAACCAATT against Bloc1s6 | 6.84 (active)
GGACGCAUGAUGUGGGUUCTT against Tmem41a | -0.626 (inactive)
GGGUAAUAGACCAUUUCUUTT against Olfr124 | 0.255 (inactive)
GGCAAAUAUUUCCAAGUACTT against Cpq | -1.57 (inactive)
GGAUUUUGUUCUUACAGUUTT against Nfia | 2.8 (active)
GCCAGUUUUGGUAUCCCGUTT against Lpcat2 | -1.2 (inactive)
GGUCUACGUAGAGGAGCUGTT against Mrpl28 | 1.04 (inactive)
GCUACUCUUAUUCUACUUCTT against Slc29a3 | 0.145 (inactive)
GGGAAAAGCAAACACUAAUTT against C1d | -1.84 (inactive)
GGACGCAAGUACAAAUUUATT against Tnxb | 1.13 (inactive)
CGCAAAGUGGACAAACGUATT against Kcne3 | 0.0218 (inactive)
CCAGAAAACCAAACAACAGTT against Olfr1357 | 0.287 (inactive)
GGUCAACGUAAAUUGUUCATT against Plppr5 | 2.94 (active)
GGUUCAAAGUUCUAGCUAATT against Adss | -0.25 (inactive)
GGGAAUCUUUAUCAGUGAGTT against Insc | 0.429 (inactive)
GGCAAUGAUGAUCUCCUCUTT against Htra3 | 0.434 (inactive)
GGAAAGGACAAGAAAAUUUTT against Strn | -2.03 (active)
GGGCCUGAAAAGACCAUCATT against Olfr124 | -0.424 (inactive)
GGGCGAUGAAGAAGAGAAATT against Smad1 | -0.443 (inactive)

Sequence | z-score
GGAACUGAUAUCAUGUACATT against Slc25a5 | 2.15 (active)
GGAACUUGACAAAGUCUACTT against Panx1 | 1.2 (inactive)
GCUAGAGUCCAUAAACAAUTT against Olfr1148 | -0.0654 (inactive)
GGUAAAAAACCAAGAACAATT against Ednrb | 2.17 (active)
GCAGAUCACUGGAGUAAACTT against Spz1 | -0.381 (inactive)
GGGAGUUCUCUAAAUGCUUTT against Olfr482 | 1.52 (inactive)
GGAGAGCUUGUUCAAGUGCTT against Zxdc | -0.86 (inactive)
GGCUAAGGAAUGUCAAUAATT against Dnajc5g | 0.0787 (inactive)
GGAGAGCUGCAUCAAAAAGTT against Prdm16 | 0.545 (inactive)
GGUCAGUGACAUUAUCAAUTT against Vmn1r237 | 1.84 (inactive)
CGAUUUCAUCGAACACUUCTT against Ccnd1 | 1.37 (inactive)
GCAUGGACAAAUGUCCCUGTT against Lce1f | -0.24 (inactive)
GGAGGUGAAGCUCAUUGUCTT against Ildr1 | -0.165 (inactive)
GCCUAGUUCUUUAUGCUAUTT against Golga4 | 4.37 (active)
GGAAGUUCGAUGUUCCUAGTT against Cep85 | 0.779 (inactive)
GGCUUGACUGCUAUUUUAGTT against Csn1s1 | 0.711 (inactive)
GGUCUCAGUUUCUCAGAAUTT against Siglece | -1.62 (inactive)
AGUGGGCUUCAAAUUUCCATT against Aym1 | -0.551 (inactive)
GCUAUGUCAUGGUUGGAACTT against Bag6 | 0.597 (inactive)
